GalR3 antagonist: blocks the human galanin receptor 3 | O60755 | HEK293 GalR3-CNG cAMP membrane potential fluorescence; galR3 body fused to GalR1 C-terminus | inhibition, % at 3 µM | actives 0.44% (n = 360,000) | AID 651719;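 active means inhibition above the screen-wide average plus 3 SD, cut at about 13% in these data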;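 further: forskolin and galanin both at EC90 stimulate the cells; cAMP rise reported by CNG channel membrane potential dye signal; 0% = forskolin plus galanin with DMSO and 100% = forskolin alone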
Target sequence (O60755 1-299 limits assumed): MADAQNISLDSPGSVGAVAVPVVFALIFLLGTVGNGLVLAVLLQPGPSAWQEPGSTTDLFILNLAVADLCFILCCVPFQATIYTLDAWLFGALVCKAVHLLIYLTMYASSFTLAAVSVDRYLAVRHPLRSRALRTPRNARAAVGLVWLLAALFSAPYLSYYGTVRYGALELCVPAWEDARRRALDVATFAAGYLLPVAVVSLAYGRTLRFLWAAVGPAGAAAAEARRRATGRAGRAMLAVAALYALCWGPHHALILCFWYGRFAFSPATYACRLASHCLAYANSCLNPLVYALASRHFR
H9c2 protect: protects H9c2 cardiomyocytes from peroxide injury. AID 588492. actives 0.63% (n = 360,000). H2O2 injury protection, ATPLite, 2 h. protection from H2O2 cell death, % at 20 µM;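 active means compounds giving at least 50% protection of heart cells from peroxide-induced death in the single-dose screen, raw or plate-pattern-corrected value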;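 further: 0% = DMSO wells with peroxide and 100% = DMSO wells without peroxide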
SMARCA2 act: increases SMARCA2 function in MMTV reporter cells; AID 652017; MG213 cells, MMTV-luciferase reporter, dexamethasone, overnight; activation, % at 9.1 µM; actives 1% (n = 370,000); in the data active means activation above about 7.8%;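 further: 0% = vehicle wells and 100% = reference activator wells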
NR2F2 inh: blocks human COUP-TFII nuclear receptor; P24468; HEK293T NGFI-A luciferase reporter, luminescence; inhibition, % at 8.6 µM; actives 0.7% (n = 370,000);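 active means inhibition above a per-plate cutoff, mean inhibition of test wells between control levels plus 3 SD, cut at about 38% in these data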;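 further: cells cotransfected with COUP-TFII expression vector driving the NGFI-A reporter; 0% = median of COUP-TF2 test wells and 100% = reporter-only cells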
GAA850 FXN act: frataxin GAA850 promoter activation; HEK293 lucGAA850 FXN promoter luciferase reporter, 24 h; percent of 10 µM SAHA response; activation, % at 6 µM; actives 0.56% (n = 360,000); AID 540364;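 active means activation above the average of all compounds screened plus 3 SD, cutoff fixed separately per campaign, cut at about 7.5% in these data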;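 further: 0% = DMSO wells and 100% = 10 µM SAHA wells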
Gli-Sufu block: Gli-Sufu pathway antagonism. inhibition, % at 5 µM. actives 0.74% (n = 340,000). AID 588413. Sufu-KO-LIGHT fibroblasts, Gli luciferase reporter luminescence;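 active means inhibition above about 55%, limit read from the data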;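 further: 0% = DMSO-treated cells and 100% = wells with medium but no cells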
Gli-Sufu confirm: Gli-SUFU antagonism confirmation, single concentration | actives 40% (n = 2,500) | shares compounds with Gli-Sufu block | Sufu-KO-LIGHT cells, Gli luciferase reporter, luminescence | inhibition, % at 5 µM | AID 602428;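 active means mean inhibition at 5 µM reaching about 45%, limit read from the data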;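 further: plate controls were DMSO-treated cells for no effect and wells lacking cells for full effect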
SufuKO cytotox: cytotoxicity counter-screen for Gli-SUFU antagonists; shares compounds with Gli-Sufu block; Sufu-KO-LIGHT cells cytotoxicity, ATP luminescence; cytotoxicity, % at 5 µM; actives 32% (n = 2,500); AID 651994;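 active means mean cytotoxicity at 5 µM above about 25%, limit read from the data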;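 further: cells exposed to compound overnight for roughly 16 to 18 hours; plate controls were DMSO wells with cells for no effect and medium without cells for full effect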
Wnt3a cs: Wnt3a reporter inhibition counter-screen | shares compounds with Gli-Sufu block | Wnt-LIGHT cells, Wnt3a-driven luciferase reporter, luminescence | inhibition, % at 6.25 µM | actives 20% (n = 2,500);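 active means mean inhibition above about 25%, limit read from the data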
Numbers without * were called inactive; nt = no result shown. This is a sample that favours compounds with a hit; in the whole collection about 3.4% have one here.

SMILES	GalR3 antagonist	H9c2 protect	SMARCA2 act	NR2F2 inh	GAA850 FXN act	Gli-Sufu block	Gli-Sufu confirm	SufuKO cytotox	Wnt3a cs
COc1ccc(C2CC(c3ccccc3)=NN2S(=O)(=O)c2ccc(C)cc2)c(OC)c1 (centres undefined)	0.6	-7.7	-2.6	3.2	2.7	51.0	34.1	37.4*	-8.8
O=C1c2ccccc2-c2nnc(-c3ccccc3)cc21	-1.7	-31.4	7.2	-11.2	0.9	-14.1	nt	nt	nt
CCCCCn1c(CN2CCN(c3cc(Cl)ccc3C)CC2)nc2c1c(=O)[nH]c(=O)n2C	-3.0	-7.9	0.0	-1.6	0.4	53.9	26.3	22.9	-29.1
COc1ccc(O)c(C(=O)c2cnc3c(c2)c(=O)[nH]c(=O)n3C)c1	3.0	9.6	-1.5	21.3	-0.9	56.6*	27.5	6.6	33.2*
CSc1nnc(-c2ccc([N+](=O)[O-])cc2)o1	5.6	4.9	-3.1	-15.4	1.9	93.3*	24.0	0.1	0.9
CC(=O)Nc1nn(C)c2nc3cc(C)ccc3cc12	-3.0	16.0	1.1	-9.9	-0.3	0.9	nt	nt	nt
O=C(NCc1nc2ccccc2[nH]1)c1cccc(S(=O)(=O)N2CCCC2)c1	-0.1	1.3	3.0	-7.7	2.3	-16.4	nt	nt	nt
COc1ccccc1NC(=O)Nc1ccc(Cc2ccncc2)cc1	-4.2	1.9	1.2	-6.4	1.6	50.3	14.9	6.9	-37.9
O=C(Nc1nc(-c2ccccn2)cs1)c1ccco1	-0.4	43.7	-12.7	-1.9	-2.0	-6.5	nt	nt	nt
c1ccc(CN2CCN(c3ncnc4nc[nH]c34)CC2)cc1	4.1	4.4	-2.4	-15.6	1.0	1.3	nt	nt	nt
COC(=O)c1cc(S(=O)(=O)N2CCN(c3ccc([N+](=O)[O-])cc3)CC2)c[nH]1	-0.9	-4.8	-0.2	-11.5	-0.6	51.0	21.0	-1.1	-68.1
OC(CSc1ccccc1)CN1CCN(c2cccc(Cl)c2)CC1 (centres undefined)	-0.3	-2.2	-4.4	10.7	0.6	50.4	23.5	4.0	-36.8
COc1ccccc1NS(=O)(=O)c1ccc(O)c(C(=O)OCC(=O)Nc2ccccc2F)c1	-7.4	8.1	-3.0	-9.3	-0.9	-2.4	nt	nt	nt
Nn1c(=O)[nH]c2ccccc2c1=O	2.8	-1.2	-0.8	-5.6	-0.1	-2.9	nt	nt	nt
CCCC(=O)Nc1ccc2c(c1)C(=O)N(C)[C@H]1CC[C@@H](CC(=O)OC)O[C@@H]1CO2	nt	nt	-1.9	12.4	nt	nt	nt	nt	nt
COC(=O)c1cc(S(=O)(=O)N2CCC(c3cc(OC)ccc3OC)C2)c[nH]1 (centres undefined)	1.0	-13.3	-2.4	15.1	-2.2	52.4	44.9	27.8*	5.5
Cc1ccc(-c2cc(-c3ccccc3[N+](=O)[O-])[nH]n2)c(O)c1	-7.2	-14.3	-1.1	-51.4	1.6	-51.5	nt	nt	nt
Cc1ccc(C(=O)NC2CCN(Cc3ccccc3)CC2)cc1S(=O)(=O)N1CCOCC1	-4.8	-5.9	-2.6	18.5	-0.8	61.4*	17.9	18.6	4.0
CCOC(=O)c1[nH]c2c(c1C)C(=O)CC(c1ccc(F)cc1)C2 (centres undefined)	1.2	-25.0	-1.9	0.0	-3.1	39.2	nt	nt	nt
CC1=NCCN1S(=O)(=O)c1cc(Cl)ccc1Cl	4.4	10.7	-3.1	3.7	2.0	55.8*	23.2	17.4	-2.8
COCCCNC(=O)/C(C#N)=C/c1cc(C)[nH]c1C	-1.4	3.2	-3.4	10.4	-0.8	56.8*	17.2	5.7	-0.9
O=C(OCCOc1cccc(Cl)c1)c1cc(S(=O)(=O)N2CCCCC2)ccc1N1CCOCC1	-6.0	-13.6	-3.0	15.1	1.3	63.9*	66.3*	35.7*	19.5
COc1ccc(/C=C2/CN(Cc3ccc(OC)cc3OC)C3=N[C@H](c4ccccc4)CC(=O)N32)cc1	nt	nt	-2.5	-0.2	nt	nt	nt	nt	nt
O=C1c2ccccc2C(Nc2ccc(F)c(Cl)c2)N1c1ccccn1 (centres undefined)	nt	-1.0	1.1	7.3	0.2	-2.2	nt	nt	nt

Source: PubChem
